HP1b chromo inh: inhibitors of HP1-beta chromodomain binding to methylated histone tails | P83916 | AlphaScreen HP1-beta / biotin-H3K9me3 peptide binding | Potency, µM (titrated, usually from 114 µM), actives largely listed as inhibitors | 390,000 tested, 0.56% active | AID 540317; also: nearly all actives have a fitted effect of over 70% in size
Target sequence (P83916 whole entry, looked up): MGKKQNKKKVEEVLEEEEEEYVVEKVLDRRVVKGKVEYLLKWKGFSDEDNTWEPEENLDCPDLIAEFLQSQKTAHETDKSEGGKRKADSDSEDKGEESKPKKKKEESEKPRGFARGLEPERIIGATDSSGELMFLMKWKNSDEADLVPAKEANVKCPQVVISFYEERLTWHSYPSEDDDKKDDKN
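HP1-beta protein (50 nM final) preincubated 30 min at room temperature with biotinylated H3(1-18)K9me3 peptide (50 nM) in PBS pH 7.4, 0.01% Tween-20, then compound added for 30 min. AlphaScreen streptavidin donor/nickel chelate acceptor beads (10 ug/mL final), 30 min dark, luminescence read.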
ALOX12 inh: inhibitors of human 12S-lipoxygenase ALOX12; Potency, µM (doses to about 108 µM), actives largely listed as inhibitors; P18054; 580,000 tested, 1.1% active; purified 12hLO, xylenol orange hydroperoxide absorbance
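Purified human 12hLO (150 nM final) in 25 mM Hepes, 0.01% Triton X-100, pH 7.0 was preincubated 15 min at room temperature with compound. Then 40 uM arachidonic acid was added, 30 min. Hydroperoxide was read by Fe-XO absorbance ratio 573/405 nm.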
JMJD2A Tudor inh: blocks the human JMJD2A Tudor domain. O75164. AlphaScreen JMJD2A-Tudor / H3K4me3 peptide binding. Potency, µM (doses to about 114 µM), usual class: inhibitors. 390,000 tested, 4.4% active. AID 504339; also: nearly all actives have a fitted effect of over 50% in size
G9a inh: inhibitors of human histone lysine methyltransferase G9a | G9a H3K9 monomethylation, AlphaScreen, 2 h | Potency, µM (series often up to 102 µM), hits mostly inhibitors | 350,000 tested, 8.8% active | AID 504332; also: nearly all actives have a fitted effect of over 75% in size
Target sequence (Q96KQ7 913-1193 limits assumed): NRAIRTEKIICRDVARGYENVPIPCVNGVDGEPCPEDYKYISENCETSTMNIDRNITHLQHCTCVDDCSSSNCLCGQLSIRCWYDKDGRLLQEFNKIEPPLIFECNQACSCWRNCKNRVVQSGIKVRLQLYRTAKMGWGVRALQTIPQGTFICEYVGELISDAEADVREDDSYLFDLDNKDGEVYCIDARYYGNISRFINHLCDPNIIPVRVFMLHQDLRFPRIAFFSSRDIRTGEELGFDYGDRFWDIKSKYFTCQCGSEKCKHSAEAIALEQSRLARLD
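Enzyme 20 nM + cpd, 15 min RT; add b-H3K9 pep 500 nM / SAM 20 uM; 2 h RT; anti-H3K9me1 Ab 0.5 ug/mL + SA donor / anti-rabbit acceptor beads 20 ug/mL each, 10 min; AlphaScreen read.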
PLK1 PBD inh: PLK1 (human) polo-box domain binding inhibition. Potency, µM, hits mostly inhibitors. Plk1 PBD binding of FITC phosphopeptide, fluorescence polarization. 360,000 tested, 2.8% active; also: series mostly up to about 57 µM; nearly all actives have a fitted effect of over 65% in size
BAZ2B block: BAZ2B (human) inhibition. Q9UIF8. AlphaScreen BAZ2B-H3K14Ac peptide displacement. Potency, µM (titrated, usually from 114 µM), usual class: inhibitors. 360,000 tested, 4.4% active; also: nearly all actives have a fitted effect of over 60% in size
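AlphaScreen luminescence quantifies BAZ2B engagement of H3K14Ac peptide; the protein and biotinylated peptide are both at 50 nM final, buffer PBS pH 7.4 with 0.01% Tween-20, all steps at room temperature.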
A number is an active result; [ ] = remark or other dose. Only some compounds are listed: those with a hit (about 9% of all), similar ones and a draw of the others. Calls follow the shape of the dose curve; as a rule, active = well fitted curve in the direction sought with a large enough effect; inconclusive = small, poorly fitted or top-dose-only effect, or another doubt; inactive = no such curve, though single readings can be large; an effect the other way counts as inactive or inconclusive.

Results for COc1ccc(NS(=O)(=O)c2ccc(Oc3ncccn3)cc2)cc1 ?
HP1b chromo inh: inactive; ALOX12 inh: inactive; JMJD2A Tudor inh: inactive; G9a inh: inactive; PLK1 PBD inh: inactive; BAZ2B block: inactive

What do the screens show for `O=C1CSC(=S)N1Cc1cccnc1`?
HP1b chromo inh: inconclusive; ALOX12 inh: inactive; JMJD2A Tudor inh: inconclusive; G9a inh: inconclusive; PLK1 PBD inh: inconclusive; BAZ2B block: 40µM

How did Cc1ccc(C(=O)OCc2ccc3c(c2)OCO3)cc1S(=O)(=O)N1CCCCC1 do in these assays?
HP1b chromo inh: inactive; ALOX12 inh: inactive; JMJD2A Tudor inh: inactive; G9a inh: inactive; PLK1 PBD inh: inactive; BAZ2B block: inactive

What do the screens show for `CCN(CC)C(=O)c1cccc(NC(=O)c2cc(C3CC3)nc3c2cnn3C(C)C)c1`?
HP1b chromo inh: inactive; ALOX12 inh: inactive; JMJD2A Tudor inh: inactive; G9a inh: inconclusive; PLK1 PBD inh: inactive; BAZ2B block: inactive

How did CNc1ccc(Br)cc(C(=O)/C=C/c2ccc(Cl)cc2Cl)c1=O do in these assays?
HP1b chromo inh: inconclusive; ALOX12 inh: 13µM; JMJD2A Tudor inh: 56µM; G9a inh: 35µM; PLK1 PBD inh: inconclusive; BAZ2B block: inconclusive

Results for CCCOc1ccccc1/C=C(\C#N)C(=O)Nc1cccc(C)n1 ?
HP1b chromo inh: inactive; ALOX12 inh: inactive; JMJD2A Tudor inh: inactive; G9a inh: 20µM; PLK1 PBD inh: inactive; BAZ2B block: inactive

How did CC(C)(C)N(NS(=O)(=O)c1ccc(F)cc1)c1ccccc1 do in these assays?
HP1b chromo inh: inactive; ALOX12 inh: inactive; JMJD2A Tudor inh: inconclusive; G9a inh: 8.9µM; PLK1 PBD inh: inconclusive; BAZ2B block: inactive

What do the screens show for `C=C1C(=O)OC2C1CCC(C)=C1C(=O)C3OC3(C)C12` (configuration not stated)?
HP1b chromo inh: inactive; ALOX12 inh: inactive; JMJD2A Tudor inh: inactive; PLK1 PBD inh: 19µM

How did Cc1cc2c(c(C)c1CCO[C@@H]1O[C@H](CO)[C@@H](O)[C@H](O)[C@H]1O)C(=O)[C@@H](C)[C@@H]2O do in these assays?
HP1b chromo inh: inactive; ALOX12 inh: inactive; JMJD2A Tudor inh: inactive; PLK1 PBD inh: inactive

How did COc1ccc(CN2C[C@@H](CO)[C@H](C3CCN(C(C)=O)CC3)C2)cc1C do in these assays?
ALOX12 inh: inactive

What do the screens show for `CCOC(=O)C[C@@H]1OC2CCCCC2N1S(=O)(=O)c1ccc(C)cc1` (some centres not stated)?
ALOX12 inh: inactive; PLK1 PBD inh: inactive

Results for Cc1cc(C(=O)CSc2ccc(F)cc2)cc(C)c1OC(=S)N(C)C ?
HP1b chromo inh: inactive; ALOX12 inh: inactive; JMJD2A Tudor inh: inactive; G9a inh: inactive; PLK1 PBD inh: inconclusive; BAZ2B block: inconclusive

Results for CCOC(=O)N/N=C(C)/C=C/c1ccco1 ?
HP1b chromo inh: inactive; ALOX12 inh: inactive; JMJD2A Tudor inh: inactive; G9a inh: 11µM; PLK1 PBD inh: inactive; BAZ2B block: inactive

Results for Cc1cccc(CN2CCN(CC(=O)N3CCCC3)C2=O)c1 ?
HP1b chromo inh: inactive; ALOX12 inh: inactive; JMJD2A Tudor inh: inactive; G9a inh: inactive; PLK1 PBD inh: inactive; BAZ2B block: inactive

What do the screens show for `Cc1sc2nc(SCc3nc(-c4ccccc4)no3)n(-c3ccccc3)c(=O)c2c1C`?
HP1b chromo inh: inactive; ALOX12 inh: inactive; JMJD2A Tudor inh: inactive; G9a inh: 3.2µM; PLK1 PBD inh: inactive; BAZ2B block: inactive

Results for Cc1ccc(CNC(=O)CN2CC3CC(C2)[C@H]2CCCC(=O)N2C3)cc1 (some centres not stated) ?
ALOX12 inh: inactive

Results for Cc1noc2c(-c3cccc(CO)c3)cc(-c3cccs3)nc12 ?
ALOX12 inh: inactive

Results for O=C(NCC(c1ccco1)N1CCc2ccccc21)c1ccccc1F (configuration not stated) ?
HP1b chromo inh: inconclusive; ALOX12 inh: inactive; JMJD2A Tudor inh: inconclusive; G9a inh: 56µM; PLK1 PBD inh: inactive; BAZ2B block: inconclusive

Results for COc1ccc(-c2ocnc2C(=O)Nc2cc(OC)cc(OC)c2)cc1 ?
ALOX12 inh: inactive

How did CCOC(=O)c1c(C)[nH]c(C(=O)O)c1C do in these assays?
HP1b chromo inh: inactive; ALOX12 inh: inactive; JMJD2A Tudor inh: inactive; G9a inh: inactive; PLK1 PBD inh: inactive; BAZ2B block: inconclusive
